Screening data from PubChem.
Most compounds without a hit are left out; they make up all but 1.7% or so of the library.
KCNH2 WT inh: KCNH2 (human, wildtype) channel inhibition; Q12809; 0.37% of 340,000 active; AID 720551; U2OS, BacMam KCNH2, thallium flux FluxOr; hits give low values; activity change, % at 1.84 µM;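 active means maximum activity change below -70%; inconclusive means maximum activity change between -70% and -50%; inactive means maximum activity change above -50%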
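U2OS cells transduced with wild-type KCNH2 virus are loaded with FluxOr dye for 45 min, and thallium flux is measured in kinetic reads before and after stimulation buffer. Rate constants are normalized to DMSO controls.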
RXFP1 ag: activates the human relaxin receptor RXFP1; Q9HBX9; HEK293T-RXFP1 cAMP TR-FRET, 30 min; response scale: percent of porcine relaxin response, buffer zero; Potency, µM (titrated, usually from 57.5 µM), usual class: activators; 0.3% of 370,000 active; AID 2676; active means well fitted activation curve with a large enough effect; inconclusive means small, poorly fitted or top-dose-only effect; further: nearly all actives have a fitted effect of over 60% in size
Target sequence (Q9HBX9 whole entry, looked up): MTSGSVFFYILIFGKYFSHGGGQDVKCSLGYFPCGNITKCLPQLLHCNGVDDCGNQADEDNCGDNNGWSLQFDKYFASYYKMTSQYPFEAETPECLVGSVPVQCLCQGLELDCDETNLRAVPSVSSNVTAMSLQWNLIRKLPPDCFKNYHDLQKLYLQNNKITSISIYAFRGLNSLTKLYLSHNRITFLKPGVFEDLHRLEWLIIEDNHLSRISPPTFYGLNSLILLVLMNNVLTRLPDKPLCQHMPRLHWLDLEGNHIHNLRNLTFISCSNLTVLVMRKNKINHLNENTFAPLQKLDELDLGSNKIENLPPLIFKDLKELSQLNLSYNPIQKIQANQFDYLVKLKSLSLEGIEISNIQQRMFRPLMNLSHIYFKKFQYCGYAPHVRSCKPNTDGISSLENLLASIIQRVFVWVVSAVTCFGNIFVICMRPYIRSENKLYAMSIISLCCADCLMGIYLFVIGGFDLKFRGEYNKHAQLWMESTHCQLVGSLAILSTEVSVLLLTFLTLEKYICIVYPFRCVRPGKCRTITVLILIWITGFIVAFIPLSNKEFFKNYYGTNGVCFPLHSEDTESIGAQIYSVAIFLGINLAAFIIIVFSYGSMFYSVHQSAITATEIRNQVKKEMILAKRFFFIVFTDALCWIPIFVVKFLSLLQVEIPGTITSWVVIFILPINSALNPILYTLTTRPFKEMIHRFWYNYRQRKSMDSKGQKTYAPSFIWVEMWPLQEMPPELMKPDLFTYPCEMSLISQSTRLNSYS
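cAMP rise read by TR-FRET after 30 min, 37C compound exposure (up to 58 uM) in RXFP1-transfected HEK293 cells with Ro 20174 present. EC50 from Hill-equation fits, with 29 nM porcine relaxin as 100% and buffer as basal.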
pAkt inh: Akt phosphorylation inhibition; Neuro2A IGF-stimulated pAkt S473 HTRF, 20 min; hits give low values; activity change, % for hits at 50 µM; 0.32% of 360,000 active; in the data active means activity change below about -80%; inconclusive means mostly about -51% to -80%
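Single-point screen (50 µM final compound) in Neuro2A cells stimulated 20 min with 6 nM IGF at 37 deg C. After lysis, Ser473-phosphorylated Akt read by HTRF (ex 330 nm, em 615/665 nm) as the 665/615 ratio.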
RXFP1 antagonist: RXFP1 (human) relaxin receptor antagonism | Q9HBX9 | 0.59% of 350,000 active | HEK293-RXFP1, relaxin-stimulated cAMP HTRF, 30 min; hits give low values | activity change, negative = inhibition, % at 57.5 µM;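 active means activity change of -60% or lower, but not beyond a set lower limit; inconclusive means change between -60% and -40%, or beyond the set limit; inactive means change above -40%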
KCNH2 3.1 block: inhibitors of human KCNH2 3.1 potassium channel isoform; activity change, % (tested at about 1.8 µM); 0.95% of 340,000 active; U2OS KCNH2 3.1, thallium flux FluxOr; hits give low values;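 active means maximum activity change below -70%; inconclusive means maximum activity change from -70% to -50%; inactive means maximum activity change above -50%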;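 further: thallium influx rate constant from kinetic fluorescence after stimulation buffer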
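Thallium flux via FluxOr fluorescence (Red40 quencher, 45 min loading) in U2OS cells virally expressing the KCNH2 3.1 isoform (1.77 x 10^8 /mL virus, overnight at 37 C). Rate constants from 2-min kinetic reads post-stimulation, normalised to positive and negative controls.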
Numbers stand for hits; i = inactive; ? = inconclusive; nt = no result given; ! = a repeat was not active.

SMILES | KCNH2 WT inh | RXFP1 ag | pAkt inh | RXFP1 antagonist | KCNH2 3.1 block
CCCOc1cc(N(CC)CC)ccc1/C=C(/C#N)c1nc2ccc(C)cc2[nH]1 | i | i | i | i | i
CCc1nnc(SCC(=O)Nc2ccc3c(c2)OCO3)n1CC | -205 | i | i | i | nt
O=C(NCc1cccc(Cl)c1)c1cnccn1 | i | i | -86% | i | i
Cc1ccccc1CS(=O)(=O)c1ncc(Cl)c(C(=O)Nc2nnc(C(C)C)s2)n1 | nt | i | nt | ? | nt
O=C(CSc1nnc(CNC(=O)c2ccco2)o1)Nc1ccc(OC(F)(F)F)cc1 | i | i | nt | -110 | i
COc1cc(-c2cc(OC)c3c(C)oc(C)c3c(=O)c2)ccc1OC(=O)c1ccc(C)cc1 | nt | i | nt | ? | nt
COc1cc(-c2cc(OC)c3c(C)oc(C)c3c(=O)c2)ccc1OC(=O)c1ccccc1C | nt | i | nt | -65.2 | nt
Cc1ccc(-c2c(C(=O)N/N=C/c3ccoc3)nnn2-c2nonc2N)cc1 | i | i | i | i | i
COC(=O)c1cccc2c1-c1ccccc1/C2=N\NC(N)=O | -147.4 | i | i | i | -189.6
Cc1ccc(-c2noc(CSc3nnc(Cc4ccccc4)n3-c3ccc(Cl)cc3)n2)cc1 | i | i | i | i | -74.4
COc1ccc(NC(=O)NCCCCc2ccccc2)cc1 | i | i | i | i | i
O=C(COC(=O)c1ccco1)Nc1nc2c(F)c(F)c(F)cc2s1 | i | i | i | i | i
COC(=O)C1C(=O)C2=C(CC1C)Nc1ccccc1NC2c1cccs1 (stereo not drawn) | i | i | i | i | i
O=C(Nc1cccc2ncccc12)c1ccccc1[N+](=O)[O-] | i | i | i | i | i
CC1(C(=O)NCc2cccc(Cl)c2)Cc2c(-c3ccc(C(N)=O)cc3)ccnc2O1 (stereo not drawn) | nt | nt | i | nt | nt
Cc1cccc(N2C(=O)CN(Cc3sccc3C)C2=S)c1 | i | i | i | i | i
Cc1cc(C)cc(NC(=O)CNC(c2ccccc2)c2ccccc2)c1 | -70.5 | i | i | i | i
CCc1ccc(CNC(=O)c2cc(-c3ccc(Br)s3)nc3ccccc23)cc1 | nt | ? | nt | i | nt
Cc1ccc(/C=C/S(=O)(=O)NCC(=O)OCC(=O)NCc2ccccc2)cc1 | i | i | i | i | i
Cc1c(C(=O)NCc2ccc(Cl)cc2)sc2nc3n(c(=O)c12)CCCC3 | nt | i | nt | i | nt
O=C(CSc1nc2c([nH]c3ccccc32)c(=O)n1-c1ccccc1)c1ccccc1 | nt | i | nt | -109.2 | nt
CC(=O)N1CCN(C(=O)c2ccc(-n3c(C)ccc3C)cc2)CC1 | i | i | i | nt | i
CCOc1ccc(NS(=O)(=O)c2ccc(C(=O)N3CC(C)OC(C)C3)cc2)cc1 (stereo not drawn) | i | i | i | i | i
CCOC(=O)Cn1c(=O)oc2cc(S(=O)(=O)N3CCN(c4ccc(F)cc4)CC3)ccc21 | nt | i | nt | i | nt
Cc1nc2nc(C)c(CCC(=O)N3CCN(c4ccccn4)CC3)c(C)n2n1 | i | i | i | i | i
SMILES | KCNH2 WT inh | RXFP1 ag | pAkt inh | RXFP1 antagonist | KCNH2 3.1 block
CCOc1ccc(-c2nnn(CC(=O)NCc3ccco3)n2)cc1 | i | i | i | i | i
COc1ccc(C(CNC(=O)c2cccc(NS(=O)(=O)c3ccc(Br)cc3)c2)N(C)C)cc1 (stereo not drawn) | i | i | i | i | -80.0
COc1ccc2[nH]c(=O)c(CN(Cc3ccco3)C(c3nnnn3Cc3ccccc3)C(C)C)cc2c1 (stereo not drawn) | i | i | -105% | i | i
COc1cc(OC)c2c(-c3cccc(/C=C/c4ccc(F)cc4)c3)cc(=O)oc2c1 | -153 | nt | i | nt | i
CN(CCC(=O)Nc1ccc2c(c1)OCO2)Cc1ccccc1 | i | i | i | i | i
O=C(O)c1ccccc1NS(=O)(=O)c1cccc(-n2sc3ccccc3c2=O)c1 | i | i | i | -115 | i
Cc1nc2ccc(Cl)cc2nc(C)/c1=N\O | i | i | nt | i | -91.6
COc1ccc2ccccc2c1CN1CCCC(CO)C1 (stereo not drawn) | i | i | -112% | i | i
CCOc1cc(-c2ccc(OC(=O)c3ccccc3F)cc2)cc(=O)c2c(C)oc(C)c12 | nt | i | nt | -97.4 | nt
Cc1ccc(CNC(=O)CSc2c3c(nc4cc(Cl)ccc24)CCCC3)o1 | i | i | -103% | i | i
Cc1ccc(NC(=O)COC(=O)c2cccnc2Cl)cc1S(=O)(=O)N1CCOCC1 | i | nt | i | i | i
c1ccc(N2CCN(c3ccc4nncn4n3)CC2)nc1 | i | i | i | nt | -184
COc1ccc2c(c1)CCc1c-2n[nH]c1C(=O)O | i | i | -110.6% | i | i
c1ccc(SSc2ccccn2)nc1 | i | nt | i | -66.5 | i
COc1ccc(-c2cc3c(=O)n(CC(=O)NCCCN4CCC(Cc5ccccc5)CC4)ncn3n2)cc1 | -111 | i | i | i | -71
CC1=Nn2c(nc3sc4c(c3c2=O)CCCC4)SC1 | i | i | i | i | i
CCc1ccc(CNC(=O)c2cc3c(C)nc4ccccc4c3o2)cc1 | i | i | i | i | i
COc1ccc(N(C(=O)C(C)C)S(=O)(=O)c2cccs2)cc1 | i | i | i | i | i
Cc1ccc(NC(=O)CSCC(=O)Nc2cccc(S(=O)(=O)N3CCCCCC3)c2)cc1 | i | i | i | i | i
Cc1oc(-c2cccc(Cl)c2)nc1CN1CCC(C(=O)N2CCN(c3ccccc3F)CC2)CC1 | i | i | i | i | -91
O=S(=O)(c1ccccc1)N1CCN(Cc2c(O)ccc3ccccc23)CC1 | i | nt | i | i | i
Cc1cccc(NC(=O)Cn2cccc2)c1 | i | i | i | i | i
O=C(c1ccc(NS(=O)(=O)c2ccccc2)cc1)N1CCCC1 | i | i | -118.2% | i | i
COC(=O)c1ccc(CSc2nnc(CNC(=O)c3ccc(OC)cc3)o2)o1 | i | i | i | i | i
CC(C)c1ccc(OCc2ccc(C(=O)N3CCN(c4ccccn4)CC3)cc2)cc1 | i | i | i | i | -71.8
SMILES | KCNH2 WT inh | RXFP1 ag | pAkt inh | RXFP1 antagonist | KCNH2 3.1 block
Oc1ccccc1Nc1nc(NCc2ccccc2)c2ccccc2n1 | i | i | i | -79 | i
CCCCN(C)CCCNC(=O)c1cn(CC)c2ccc(S(=O)(=O)N3CCc4ccccc4C3)cc2c1=O | ? | i | i | i | -91
Cc1ccc2cc(CCNC(=O)c3cc4ccccc4o3)c(=O)[nH]c2c1C | i | i | i | nt | i
CCC(C)(C)n1nnnc1C(c1ccc(OC)c(OC)c1)N1CCN(c2ccccc2)CC1 (stereo not drawn) | i | i | -105% | i | i
CCc1ccc(OCC(=O)NNC(=O)c2cc(S(=O)(=O)N(C)C)ccc2N2CCCC2)cc1 | i | i | i | -114 | i
CCC(C)NC(=O)CN1C(=O)NC2(CCc3ccccc3C2)C1=O (stereo not drawn) | i | i | i | i | -77
